From PubChem
Tgondii IFNg = blocks Toxoplasma gondii growth in the presence of IFN-gamma; Toxoplasma gondii growth in IFN-gamma-treated host cells; active compounds read low; activity change, negative = inhibition, % (concentration not given with the values); 69,000 tested, 3.8% active; AID 1259416; in the data active = activity change below about -70%, passing the limit was not always enough;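 note: host cells are HeLa cells infected with Toxoplasma gondii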
* marks the source's active call; other numbers are inactive results; ! = a repeat was not active. This excerpt belongs to a sample that is enriched for hits.

SMILES	Tgondii IFNg
CC(C)NC(=O)c1ccc2ncnc(N3CCCCC3)c2c1	-10.0
Cn1c(CNC(=O)c2cccc3[nH]cc(CN4CCCC4)c23)nc2ccccc21	43.0
O=C(Cn1c(=O)cc(C(=O)N2CCCCC2)c2ccccc21)NC1CCCCC1	1.0
Cc1ccc2c(=O)c3ccccc3n(CCCN)c2c1C	-86.6*!
CCN1C(=O)CCc2cc(NS(=O)(=O)Cc3cccc(Cl)c3)ccc21	-34.0
O=C(c1ccc2cccnc2c1O)N1CCCC(CCc2ccc(F)cc2)C1 (centres undefined)	-80.8*
Cc1ccc2c(c1C)-n1cccc1C1(CCN(S(=O)(=O)c3cn(C)cn3)CC1)N2	8.7
O=C1OCCN1/N=C/c1ccc([N+](=O)[O-])o1	-19.1
CCn1c(-c2cc(NC(=O)c3cccnc3)n[nH]2)cc2c(OC)cccc21	-47.9
CCc1nc(C)c(C(=O)N(C)Cc2csc(C(C)C)n2)o1	-91.7*
Cc1nn(-c2ccccc2)c(C)c1C(N)=O	175.2
COc1ccc(S(=O)(=O)Nc2ccc3c(c2)C(=O)N([C@@H](C)CO)C[C@H](C)[C@H](CN(C)S(=O)(=O)c2ccc(Cl)cc2)OCCCC[C@@H](C)O3)cc1	-112.3*
C=CCOCC1CN(C(=O)Cc2ccsc2)Cc2ccnn2C1 (centres undefined)	-6.1
CC(C)(C)c1ccc(-c2nc3ccccc3[nH]2)cc1	-86.9*
COCC1COCCC12CCN(C(=O)C1CC(F)(F)C1)CC2 (centres undefined)	3.7
O=C(Cn1c(=O)cc(C(=O)N2CCCCC2)c2ccccc21)Nc1ccccc1Cl	-1.1
CC(C)N(C)Cc1cnc2n1CCN(CC1CCOCC1)C2C (centres undefined)	-4.4
COc1ccccc1C(=O)NCCc1csc(-c2cccc(F)c2)n1	-77.9*
CS(=O)(=O)N1CCO[C@@H]2CN(C(=O)c3ccoc3)CC[C@H]2C1	4.6
CCSc1nc(CC(=O)NCCc2c[nH]c3ccccc23)cs1	26.8
COc1ccc(C(NC(=O)c2cc(=O)n(C)c(=O)n2C)c2ccccc2)cc1 (centres undefined)	4.0
CC(C)N1Cc2ccccc2C2(CCN(C(=O)c3ccnnc3)CC2)C1	5.2
CN1CCN2CCN(c3cncc(C(=O)N4CCCCC4)n3)CC2C1=O (centres undefined)	-26.5
COc1ccc(S(=O)(=O)N2CCc3nc(-c4ccccc4)sc3C2)cc1	-19.7
Cc1occc1C(=O)N1CCC2(CCC2NC(=O)c2cnccn2)CC1 (centres undefined)	1.2
SMILES	Tgondii IFNg
Cc1ccc(-c2nnc(-c3ccccc3)n2-c2ccc(C)cc2)cc1	-3.0
CCCc1ncc(-c2ccc(OCC)c(OCC)c2)[nH]1	-3.7
CCc1c(C)c(C#N)c2nc3ccccc3n2c1NCCN1CCOCC1	103.1
Cc1cc2cccc(C(=O)N3CCOC4(CNCCOC4)C3)c2o1 (centres undefined)	-3.4
CCOC(=O)c1cc(-c2ccccc2)sc1NC(=O)c1ccc(Cl)cc1	17.0
OCC1CCN(Cc2cc3n(n2)CCCNC3)CC1	2.8
C=CCOCc1cncc2c1CCN(C(=O)c1ccncc1)C2	-14.5
O=C(NC1CCC1)[C@H]1C[C@H]2CN(Cc3ccccc3)C[C@H]1O2	18.3
N#Cc1cccc2cccc(Sc3ccccc3)c12	-1.0
CC(C)NC(=O)c1nc2c(o1)CN(C(=O)NC(C)C)C2	-28.7
COc1ccc(Cl)cc1C(=O)NCCc1sc(-c2cccc(F)c2)nc1C	3.9
COC(=O)[C@@H]1C[C@H](NC(=O)c2cccc3c2OCCO3)CN1C	7.5
Cc1noc(C)c1CN(C)Cc1cc2ccccc2nc1N1CCOCC1	84.1
CC(C)(C)c1nn(-c2ccccc2)c2nc3c(cc12)CN(c1ccccc1)C(=O)O3	-22.3
Cc1cc(C)c2c(n1)sc1c(=O)n(N)c(C)nc12	-22.4
CCCc1cnc(-c2cccc3[nH]ccc23)nc1	159.3
O=C(Cn1ncc2c(N3CCN(c4ccccn4)CC3)ncnc21)NCc1ccco1	-97.0*
COCCN(C)C(=O)c1ccc2nnc3ncn(CC4CCCO4)c3c2c1 (centres undefined)	3.4
Nc1cc(-c2cn[nH]c2C2CCCN(S(=O)(=O)c3ccccc3)C2)ccn1 (centres undefined)	-38.9
CCN1c2cc(C)ccc2-n2cccc2C12CCN(C(=O)Nc1cccc(Cl)c1)CC2	-82.5*
Cc1nc(C)n(C(C)CC(=O)NC(Cc2ccsc2)c2cccnc2)n1 (centres undefined)	129.8
CCn1c(=O)c(-c2nc(-c3ccc(SC)cc3)no2)c(O)c2ccc(F)cc21	6.8
O=C(c1ccccc1)N1CCc2c([nH]c3ccccc23)C1c1ccc(F)cc1 (centres undefined)	-85.5*
Cc1nc2nc[nH]n2c(=O)c1CC(=O)Nc1ccc2c(c1)CN(Cc1ccccc1)C2	-5.5
COC(=O)c1sc(-c2cccs2)cc1NS(=O)(=O)c1ccsc1C(=O)OC	-85.4*
COCC(=O)Nc1ccc2c(c1)CCC(=O)N2	0.0
O=C(NCc1ccc2c(c1)OCO2)c1ccccc1C1CCNC1 (centres undefined)	-2.1
COc1ccc(OC)c(NC(=O)Cn2c(=O)ccc3cc(S(=O)(=O)N4CCCC4)ccc32)c1	479.3
Cc1ccc(NC(=O)N2CCC3(CC2)Nc2cc(F)ccc2-n2cccc23)cc1C	289.7
